The record followed here is PubChem BioAssay (EPA / NIEHS).

Assay [1] can be described thus: Tanguay_ZF_120hpf_MORT_legacy: (Legacy) Oregon State University Tanguay Lab 120 Hour Post-fertilization zebrafish Assay for Mortality (AID 2283633).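 As to AC50: fitted as increase in binary mortality versus DMSO negative control.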 The procedure, abridged: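 Dechorionated Tropical 5D wild-type zebrafish embryos, one per well from 6 hpf, were statically exposed at 28C in the dark until 120 hpf (0.64% DMSO final). Mortality was scored as present/absent by brightfield microscopy, fitted positively versus DMSO.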

A short description of assay [2]: Tanguay_ZF_120hpf_YSE_legacy: (Legacy) Oregon State University Tanguay Lab 120 Hour Post-fertilization zebrafish Assay for Yolk Sac Edema (AID 2283634). The essentials: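 Tropical 5D wild-type embryos, dechorionated with pronase at 4 hpf, were exposed singly from 6 hpf to 120 hpf under static, sealed, dark conditions at 28C with 0.64% DMSO final. Yolk sac edema was scored present/absent by brightfield microscopy.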

Assay [3] can be described thus: Tanguay_ZF_120hpf_AXIS_legacy: (Legacy) Oregon State University Tanguay Lab 120 Hour Post-fertilization zebrafish Assay for Body Axis Malformation (AID 2283635). The essentials: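 Tropical 5D wild-type zebrafish embryos, dechorionated with pronase at 4 hpf, were placed singly in wells at 6 hpf and exposed statically to test chemical (0.64% DMSO final) at 28C until 120 hpf, then scored by brightfield for body axis defects.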

Assay [4] in a line: Tanguay_ZF_120hpf_EYE_legacy: (Legacy) Oregon State University Tanguay Lab 120 Hour Post-fertilization zebrafish Assay for Eye Malformation (AID 2283636).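 Also: binary presence or absence of eye malformation scored by brightfield in 120 hpf larvae.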 The procedure, abridged: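 Static waterborne exposure of dechorionated zebrafish embryos (strain Tropical 5D), 6 to 120 hpf, sealed plates at 28C, 0.64% DMSO vehicle. Eye malformation is scored as a binary endpoint, with gain of signal analysed relative to DMSO.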

Assay [5] in a line: Tanguay_ZF_120hpf_SNOU_legacy: (Legacy) Oregon State University Tanguay Lab 120 Hour Post-fertilization zebrafish Assay for Snout Malformation (AID 2283637). The procedure, abridged: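 Dechorionated zebrafish, individually housed from 6 hpf in covered, sealed wells at 28C with 0.64% DMSO vehicle, were examined at 120 hpf for snout malformation. Responses were binary and analysed positive-direction relative to DMSO.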

Assay [6] can be described thus: Tanguay_ZF_120hpf_JAW_legacy: (Legacy) Oregon State University Tanguay Lab 120 Hour Post-fertilization zebrafish Assay for Jaw Malformation (AID 2283638). The procedure, abridged:
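Tropical 5D wild-type embryos, dechorionated with pronase at 4 hpf, were placed singly per well at 6 hpf and statically exposed at 28C until 120 hpf (0.64% DMSO final). Jaw malformation scored as present/absent by brightfield microscopy at 120 hpf, analyzed relative to DMSO.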

Assay [7] is described as follows: Tanguay_ZF_120hpf_OTIC_legacy: (Legacy) Oregon State University Tanguay Lab 120 Hour Post-fertilization zebrafish Assay for Otic Vesicle Malformation (AID 2283639). The procedure, abridged: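 Statically exposed wild-type 5D zebrafish embryos, kept sealed and dark at 28C through 120 hours post fertilization, were examined by brightfield microscopy for otic vesicle defects. Responses were recorded as present or absent and analysed relative to DMSO.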

A short description of assay [8]: Tanguay_ZF_120hpf_SOMI_legacy: (Legacy) Oregon State University Tanguay Lab 120 Hour Post-fertilization zebrafish Assay for Somite Malformation (AID 2283647). The essentials:
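Tropical 5D wild-type zebrafish embryos, dechorionated with pronase at 4 hpf, were placed singly at 6 hpf and statically exposed until 120 hpf at 28C in 0.64% DMSO. Somite malformation was scored present/absent by brightfield microscopy versus DMSO.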

Assay [9] in a line: Tanguay_ZF_120hpf_PFIN_legacy: (Legacy) Oregon State University Tanguay Lab 120 Hour Post-fertilization zebrafish Assay for Pectoral Fin Malformation (AID 2283648).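 Also: each larva judged yes or no for fin defect by brightfield with dead larvae skipped.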 The procedure, abridged: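 Scoring of pectoral fin malformation was binary, made at 120 hpf on larvae exposed statically from 6 hpf after enzymatic chorion removal. Activity was fitted upward relative to DMSO controls at 0.64% (vol/vol).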

A short description of assay [10]: Tanguay_ZF_120hpf_CFIN_legacy: (Legacy) Oregon State University Tanguay Lab 120 Hour Post-fertilization zebrafish Assay for Caudal Fin Malformation (AID 2283649). The procedure, abridged:
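Tropical 5D wild-type embryos, dechorionated with pronase at 4 hpf, were placed singly in wells at 6 hpf and statically exposed to compound at 28C until 120 hpf (0.64% DMSO). Caudal fin malformation was scored present/absent by brightfield microscopy.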

Assay [11] in a line: Tanguay_ZF_120hpf_PIG_legacy: (Legacy) Oregon State University Tanguay Lab 120 Hour Post-fertilization zebrafish Assay for Pigmentation Malformation (AID 2283650). The procedure, abridged: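 Endpoint is incidence of abnormal pigmentation at 120 hpf in dechorionated 5D zebrafish exposed singly from 6 hpf at 28C, DMSO vehicle at 0.64%. Embryos dying by 24 or 120 hpf are excluded from scoring.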

Assay [12] can be described thus: Tanguay_ZF_120hpf_CIRC_legacy: (Legacy) Oregon State University Tanguay Lab 120 Hour Post-fertilization zebrafish Assay for Circulatory Malformation (AID 2283651). The essentials: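 Embryos are dechorionated at 4 hpf, plated one per well at 6 hpf, then held under static exposure at 28C until 120 hpf. Malformations are recorded as binary calls; mortality excludes other endpoints.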

Assay [13] can be described thus: Tanguay_ZF_120hpf_TRUN_legacy: (Legacy) Oregon State University Tanguay Lab 120 Hour Post-fertilization zebrafish Assay for Truncated Body (AID 2283655). The procedure, abridged:
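Tropical 5D wild-type embryos, dechorionated with pronase at 4 hpf, were placed singly in wells at 6 hpf and statically exposed at 28C until 120 hpf, final DMSO 0.64%. Truncated body was scored present/absent by brightfield microscopy.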

The nature of assay [14]: Tanguay_ZF_120hpf_NC_legacy: (Legacy) Oregon State University Tanguay Lab 120 Hour Post-fertilization zebrafish Assay for Notochord and Tail Malformation (AID 2283656). The essentials: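 Binary scoring of notochord distortion by brightfield microscopy; embryos dying were not scored. Wild-type Tropical 5D embryos, chorion removed, exposed singly and statically from 6 to 120 hpf, 28C, sealed, 0.64% DMSO.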

The nature of assay [15]: Tanguay_ZF_120hpf_BRAI_legacy: (Legacy) Oregon State University Tanguay Lab 120 Hour Post-fertilization zebrafish Assay for Brain Malformation (AID 2283641). The essentials: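 Tropical 5D wild-type zebrafish embryos were exposed statically in sealed, foil-covered plates at 28C until 120 hpf, with 0.64% (vol/vol) final DMSO. Brain malformation was scored present/absent by brightfield microscopy, relative to DMSO baseline.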

Assay [16] in a line: Tanguay_ZF_120hpf_PE_legacy: (Legacy) Oregon State University Tanguay Lab 120 Hour Post-fertilization zebrafish Assay for Pericardial Edema (AID 2283640). The essentials:
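Tropical 5D wild-type zebrafish embryos were exposed statically to 120 hpf at 28C, sealed and foil-covered, in 0.64% DMSO final. Pericardial edema was scored present/absent by brightfield microscopy; dead embryos were not scored.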

The nature of assay [17]: Tanguay_ZF_120hpf_SWIM_legacy: (Legacy) Oregon State University Tanguay Lab 120 Hour Post-fertilization zebrafish Assay for Swim Bladder Malformation (AID 2283654).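 Also: swim bladder malformation in each larva scored yes or no under brightfield.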 The essentials:
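Static waterborne exposure of single dechorionated Tropical 5D zebrafish embryos, 6–120 hpf, 28C, 0.64% DMSO final. Read-out: swim bladder malformation, present/absent, relative to DMSO negative control; trimethyltin chloride 5uM served as positive control.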

Read-out in assay [18]: kallikrein-3 (KLK3), KLK3 (gene 354)
Put plainly: LTEA_HepaRG_KLK3: Life Technologies and Expression Analysis (LTEA) Assay for kallikrein-3 (KLK3) using HepaRG (AID 2283652; active = hit-call score of the fitted dose curve at least 0.9, where 1 is the maximum; inactive = score below 0.9). The conditions noted are these: mRNA level, 48 h; actives raise or lower the signal. The procedure, abridged: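 KLK3 transcript levels were measured by TaqMan qRT-PCR with normalisation to three housekeeping genes. HepaRG cultures received chemicals for 48 h at up to 100 uM (half-log, 8 points, 0.5% DMSO vehicle), fitted in both directions against DMSO.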

Read-out in assay [19]: solute carrier (SLC22A6), SLC22A6 (gene 9356)
Put plainly: LTEA_HepaRG_SLC22A6: Life Technologies and Expression Analysis (LTEA) Assay for solute carrier (SLC22A6) using HepaRG (AID 2283653; active = hit-call score of the fitted dose curve at least 0.9, where 1 is the maximum; inactive = score below 0.9). As to conditions: mRNA level, 48 h; actives raise or lower the signal. The essentials: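 Differentiated human HepaRG cells were exposed for 48 h in serum-free induction medium to eight concentrations (top 100 uM, half-log steps, 0.5% DMSO), in duplicate. SLC22A6 mRNA was quantified by qRT-PCR, normalised to ACTB, GAPDH and POLR2A, and fitted bidirectionally against DMSO.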

Read-out in assay [20]: solute carrier (SLC10A1), SLC10A1 (gene 6554)
Put plainly: LTEA_HepaRG_SLC10A1: Life Technologies and Expression Analysis (LTEA) Assay for solute carrier (SLC10A1) using HepaRG (AID 2283657; active = hit-call score of the fitted dose curve at least 0.9, where 1 is the maximum; inactive = score below 0.9). As to conditions: mRNA level, 48 h; actives raise or lower the signal. The procedure, abridged:
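Cryopreserved HepaRG cells are thawed, plated and cultured 48 h; medium is then switched to serum-free induction medium and chemicals added (8 points, max 100 uM, 0.5% DMSO). After 48 h, RNA is isolated and SLC10A1 quantified by qRT-PCR.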

The AC50 is the midpoint of the concentration-response curve, whichever way the signal moves.

Molecules are shown by their SMILES. Records with an inconclusive call do not appear. Activity calls are given as the source filed them. The calls were made as follows, unless noted: active = hit-call score of the fitted dose curve at least 0.9, where 1 is the maximum; inconclusive = response in the unintended direction; inactive = score below 0.9.

Turning to `CCC12COCN1COC2`, the call in assay [1], in assay [2], in [3], in assay [4], in assay [5] and in assay [6] was inactive. Moreover, the result in [7], in assay [8], in [9], in [10], in [11] and in assay [12] was inactive. The result in assay [13] and in [14] was inactive.
Turning to `c1ccc2c(c1)oc1ccccc12`, the call in [1], in assay [2], in assay [3], in assay [4], in assay [5] and in [6] was inactive. Moreover, the molecule was called inactive in [7], in assay [8], in [9], in assay [10], in [11] and in assay [12]. Also, the outcome in assay [13] and in assay [14] was inactive.
On to `Cc1ccc(N=C=O)cc1N=C=O`, for which the outcome in assay [1], in assay [2], in assay [3], in assay [4], in [5] and in assay [6] was inactive. In addition, the molecule was classed as inactive in assay [7], in assay [15], in [8], in assay [9], in [10] and in assay [12]. Besides, the molecule was called inactive in assay [13] and in [14].
For `CN(C)[C@@H]1C(=O)C(C(N)=O)=C(O)[C@@]2(O)C(=O)C3=C(O)c4c(O)cccc4[C@@](C)(O)[C@H]3C[C@@H]12`, the call in [1], in assay [2], in assay [3], in assay [4], in [5] and in [6] was inactive. Further, the molecule was called inactive in assay [16], in assay [8], in assay [9], in assay [10], in assay [11] and in [12]. Besides, the outcome in assay [17], in assay [13] and in assay [14] was inactive.
Turning to `Cc1ccc([N+](=O)[O-])cc1`, the call in assay [1], in assay [2], in assay [4], in assay [5], in assay [6] and in assay [7] was inactive. The molecule was called inactive in [16], in assay [15], in [8], in assay [9], in assay [10] and in assay [11]. Also, the outcome in assay [12], in assay [18], in assay [19], in assay [17], in assay [13] and in [14] was inactive. In addition, the molecule was classed as inactive in assay [20].
On to `CCCCCCCCn1sccc1=O`, for which the AC50 in [1] was 2960 nM (active). Further, the outcome in assay [3], in [4], in [6], in [7], in [15] and in assay [9] was inactive. Besides, the call in assay [10], in assay [11], in assay [12], in assay [17], in assay [13] and in [14] was inactive.
Take `N#CC(Br)Br`: the molecule was classed as inactive in assay [1], in assay [3], in [5], in assay [6], in assay [7] and in [16]. Moreover, the call in assay [15], in [8], in [9], in assay [10], in assay [12] and in assay [17] was inactive. In addition, the result in assay [13] and in assay [14] was inactive.
As for `CC(C)(C)C(O)(CCc1ccc(Cl)cc1)Cn1cncn1` (stereo unspecified), the outcome in assay [1], in assay [2], in assay [3], in assay [4], in assay [5] and in assay [7] was inactive. In addition, the molecule was called inactive in [16], in [15], in [8], in assay [10], in assay [11] and in [17]. Besides, the call in assay [14] was inactive.
With `O=[N+]([O-])C(Br)(CO)CO`, the molecule was classed as inactive in assay [1], in assay [2], in [3], in assay [4], in assay [5] and in [7]. The call in assay [15], in assay [8], in [9], in assay [10], in [11] and in assay [19] was inactive. Further, the outcome in [17], in assay [14] and in assay [20] was inactive.
